Data on six molecules can be found in the supplement of paper PMC10105736.

Common to all, as to assay: MAPPIT interaction score (arbitrary units); higher = stronger binary interaction signal, active = hit call of the paper
For one experiment, the target named is CROT. Particulars: MAPPIT configuration: N-N; pair source set: Curagen_high_conf.
A further experiment concerns the target CG9825. Particulars: MAPPIT configuration: N-C; pair source set: screen_4.
A further experiment concerns the target CG9676. To be noted: MAPPIT configuration: N-N; pair source set: RRS.
In the next experiment the target is CHES-1-like. Particulars: MAPPIT configuration: N-C; pair source set: screen_4.
Another experiment deals with Mf. To be noted: MAPPIT configuration: N-C; pair source set: screen_3.
In the next experiment the target is mri. Particulars: MAPPIT configuration: N-N; pair source set: screen_1.
A further experiment has as its target CSN4. To be noted: MAPPIT configuration: N-C; pair source set: Lit-BM-16.
The target of another experiment is Cog6. To be noted: MAPPIT configuration: N-N; pair source set: Finley_Y2H.

Values without a mark were called inactive.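 How the source made its calls: active = MAPPIT score above the 99th percentile of random reference set scores in the same batch; inactive = at or below it.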
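Further: HEK293T cells with Epo stimulation, STAT-responsive firefly luciferase reporter, fold induction versus unstimulated cells divided by the larger fold induction of two negative controls lacking either bait or prey.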

B1: Usp30 (protein)
chain: MESEKILMAAGVTVAAVVGAFVFWGPSGSRLRQRRGQIAGLHNFGLTCFLNTLLQAMAACPQFIAWLQLYNNASPDRKSLITSMLNTLEVVNGTHATLRGDPYSPGAVLRALNALGWVIPQEEHDAHELFHVLLTCLEEEAIRPQPLGCLSDALPTDNDDNSSLAGTATPVGGFRSFSSMAAGLGASQRIGDQPNRPSSAMLTDFLNMEYDESTSLQRLVRSEAHTPDSPASVCERDGNDRLGSVLLDAVSPGTPFGFPLVSNPDSLATPMLGGERSSRPRLPQSQQQQDEGLNRRVSSSCRSLERLHRGPGRVSIWSNMMPSQVAHPFQGAMGAQIVCNGCGSKSAVRYDKFDSITLNLPPQRRTGLSLGHLLSEYITSEDLSDVKCDSCNETTTHTKSVTFAKLPACLCIHVARTVWLPTGQVCKRKDYVHFPESLSMAPYSFVQPHLNSQAGTPWGSTMSLYSSSLPMNNGVGGGEGFGTMFPKNLYRLLAVVVHSGEANSGHFVTYRRGSLRNAHRWYYTSDTIVREVSIDEVLSVPAYLLFYDRGQQRQLNLR
In the case of B1, the MAPPIT interaction score with CROT is 2.05.

B2: CG8306 (protein)
chain: MASSPITDFYAGRNVFITGATGFVGVTIVEKLLRDVPNVGTLYLLMRAKKGKSVQERLEELKKNSVFDKFKELQLQSRLSKIVPIEGDVGLEHLGISPKDRQTLIDNVNVVFHSAATLDFFQSLKETTNINLRGTRRVVELCQQIKNLDALVHVSSAYVNAYLTKVEEKLYPAPEDPEKIIQLSETLNDDALKELEPKLLKDHPNTYTFTKHLAEHEVANVASKFPCGIVRPSMITAAWKEPIPGWTISKNGPQGFFMGASKGVLRRLPLDPSIIMDYIPIDVVVNGIITTGYYVNSLQAKNGGRPADLQIFHLTSSTYKPFRFELMTDKINSYLHDYPLNSAVWYPNLRLVKSLWVFRLSAILFHFIPAIILDLVTKIGGGRPILVRLHKNVWNSLNTLEKFIFTEWHFDSKRLLALSKTLNIVDKKKFFIDIGELAWDEYFSNTILGVRQYLSKEPIKNLEKARRKDKILLGLHVALQLSFWYGVFKLIVCLTGISTAKAALVLPVLYYLFGLL
For B2, the MAPPIT interaction score with CG9825 is -0.0656.

B3: sgg (protein)
chain: MSGRPRTSSFAEGNKQSPSLVLGGVKTCSRDGSKITTVVATPGQGTDRVQEVSYTDTKVIGNGSFGVVFQAKLCDTGELVAIKKVLQDRRFKNRELQIMRKLEHCNIVKLLYFFYSSGEKRDEVFLNLVLEYIPETVYKVARQYAKTKQTIPINFIRLYMYQLFRSLAYIHSLGICHRDIKPQNLLLDPETAVLKLCDFGSAKQLLHGEPNVSYICSRYYRAPELIFGAINYTTKIDVWSAGCVLAELLLGQPIFPGDSGVDQLVEVIKVLGTPTREQIREMNPNYTEFKFPQIKSHPWQKVFRIRTPTEAINLVSLLLEYTPSARITPLKACAHPFFDELRMEGNHTLPNGRDMPPLFNFTEHELSIQPSLVPQLLPKHLQNASGPGGNRPSAGGAASIAASGSTSVSSTGSGASVEGSAQPQSQGTAAAAGSGSGGATAGTGGASAGGPGSGNNSSSGGASGAPSAVAAGGANAAVAGGAGGGGGAGAATAAATATGAIGATNAGGANVTDS
Turning to B3, in the experiment with CG9676, the MAPPIT interaction score was 0.279.

B4: Lasp (protein)
chain: MNKTCARCQKVVYPIEELKCLDKTWHKTCFKCTECGMTLNMKTYKGYNKMPYCEAHIPKAKATAIADTPELKRIAENTKIQSNVKYHADFEKAKGKFTQVADDPETLRIKQNTKHISNVAYHGDLEKKAAMEKQRGSAEVSDSSNESEYFSEQLAAEQFSQYAPTASPIPPAATTLHQQQQQLQHQQQQQYQQHQQQLQQQQHQHQHYLQQQQQTLPPPPIQHQQYNTAAITPTYQQLQQQQQQQQQQRAQQQQLHDPYAHYQQPQALRQQQQQQQQQQQQLLQQQAIKQASHLYPTATSQQQQMPPPQSPANPQQQALNSYNEMRSAILQNSHHPSGNSVDQYDQPQQQQHQPQQQSTNPTLVAAQQQQSHHSLLNNNASNGGISHSHHSNINNNGHGSQNQMLPPQMRRSAASVVAYDGNSKQQVAAGPGAAQNHLQQLYASPNYAAVTPSENSINVKQHASNGHMPNQQQQHVAGGSNIGKIADYDPLTDGPRVVPNAGRSSTTLVYSSEPRGNQGGNSVYPKRIGSVSDIDPANGIYGSLTAAEQAHQQQKHQQYYQQVQMMQQQEHPPQQQQMRQQPSYSSLQEKQSRQSTAMRVYRAIYDYEAQDVDEVSFREGDVIFEVESIDSGWMTGRVERTGKTGMLPANYVEQAVI
On to B4, for which the MAPPIT interaction score in the experiment with CHES-1-like is 0.887; in the experiment with Mf, 3.01; in the experiment with mri, 1.83.

B5: to (protein)
chain: MFAIAFAVVLCLLVSVDAKFPEDPKPCKYGDGECIMKLCNTLFSENSAEGDPGLNLMQLDPLKVDRMVISQGESSSPVGITLTFTDNLLYGIKDQRIVKVKGFGRDLTAKHEVKIVTKTFSLVGPYNIQGKVLILPISGTGQSNMTMVNVRAIVSFSGKPLVKNGETYLDVTDLKITMKPESSHYHFSNLFNGDKALGDNMNVFLNENSEAIYKETAKAIDRSFGKLYLGVVKGVFSKLPYAKFFADES
With B5, the MAPPIT interaction score in the experiment with CG9825 is 0.062.

B6: CSN7 (protein)
chain: MTQDMLLGNEEPSKSKETFLEKFCVLAKSSTGAALLDVIRQALEAPNVFVFGELLAEPSVLQLKDGPDSKHFETLNLFAYGTYKEYRAQPEKFIELTPAMQKKLQHLTIVSLAIKAKSIPYALLLSELEIDNVRHLEDIIIEAIYADIIHGKLFQNTRILEVDYAQGRDIPPGYTGQIVETLQAWVNSCDSVSNCIEMQIKYANAEKSKRLINKERVEQDLINLKKVLKSQTSDSDESMQIDTHGPGTSGGLGQSELRKKPSKLRNPRSAAVGLKFSK
B6: the MAPPIT interaction score was 1.74 in the experiment with CSN4 and -0.342 with Cog6.
